Holding throughout (assay): NCI-60 one-dose screen, 48 h (100 = growth as untreated, 0 = no growth, -100 = all killed)
The test system of assay [1] is K-562 leukemia. The settings on record: 10 µM unless noted.
The subject of assay [2] is MALME-3M melanoma. The settings on record: 10 µM unless noted.
Assay [3] concerns RXF 393 renal. The settings on record: 10 µM unless noted.
Assay [4] has as its system SF-295 CNS. The settings on record: 10 µM unless noted.
Assay [5] relates to UACC-257 melanoma. The settings on record: 10 µM unless noted.
The subject of assay [6] is HCT-15 colon. The settings on record: 10 µM.
For assay [7], the system named is UACC-62 melanoma. The settings on record: 10 µM unless noted.
Assay [8] concerns LOX IMVI melanoma. The settings on record: 10 µM unless noted.
For assay [9], the system named is SK-MEL-2 melanoma. The settings on record: 10 µM unless noted.
The subject of assay [10] is TK-10 renal. The settings on record: 10 µM unless noted.
For assay [11], the system named is ACHN renal. The settings on record: 10 µM unless noted.
Assay [12] relates to A498 renal. The settings on record: 10 µM unless noted.
In assay [13] the test system is HL-60(TB) leukemia. The settings on record: 10 µM unless noted.
In assay [14] the test system is MOLT-4 leukemia. The settings on record: 10 µM.
In assay [15] the test system is OVCAR-8 ovarian. The settings on record: 10 µM unless noted.
In assay [16] the test system is OVCAR-4 ovarian. The settings on record: 10 µM unless noted.
Assay [17] deals with NCI/ADR-RES ovarian. The settings on record: 10 µM unless noted.
Assay [18] concerns T-47D breast. The settings on record: 10 µM unless noted.
The test system of assay [19] is BT-549 breast. The settings on record: 10 µM.
Assay [20] deals with HCC-2998 colon. The settings on record: 10 µM unless noted.

This passage reports growth results from PubChem BioAssay (NCI).

Compounds without any hit were thinned out: in the full panel of roughly 83,000, 20% have a hit.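 Single-dose data. Exposure time 48 hours. Values below 10 considered active.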 A number with no mark means an inactive call. Active and inactive are the calls of the source.

As for `CC(C)Nc1ccc(Nc2ccccc2)cc1`, the growth in [1] was 24.6%; in assay [2], 43%; in assay [3] it was 55.5%; in assay [4] it was 12.5%; in assay [5], 47.5%; in assay [6], 84.3%. Moreover, the growth is 65% in [7]; 14.5% in [8]; 80.5% in [9]; 45.2% in [10]; 30.5% in assay [11]; 65.9% in [12]. For the same molecule, the growth is 69.3% in assay [13]; 43.6% in assay [14]; 28.1% in assay [15]; 28.3% in assay [16]; 74.8% in assay [17]; 42.9% in assay [18]. The growth in assay [19] was 22.8%; in assay [20], 49.6%.
As for `CC(=O)N1N=C(c2ccccc2)CC1c1sc(N(CCCl)CCCl)nc1Cl` (stereo not given), the growth is 80% in assay [1]; 109% in [2]; 97.5% in assay [3]; 92.5% in assay [4]; 92.2% in assay [5]; 94.8% in assay [6]. In addition, the growth in assay [7] was 64.5%; in assay [8], 103%; in [9] it was 87.1%; in [10], 108%; in assay [11] it was 99.2%; in [12], 97.5%. For the same molecule, the growth in assay [13] was 98%; in [14], 86.7%; in [15], 95.8%; in assay [16] it was 101%; in assay [17] it was 99%; in [18], 82.3%. Also, the growth in assay [19] is 92.8%; in assay [20], 96.4%.
`COc1ccc(C2SCC(=O)Nc3c2c(C)nn3-c2nc3ccc(C)cc3s2)cc1O` (stereo not given): the growth in assay [1] is 9.45% (active); in assay [2] it was 43.5%; in assay [3] it was 50.2%; in [4], 32.4%; in [5] it was 70.1%; in assay [6], 23.9%. The growth is 40.2% in assay [7]; 36.9% in [8]; -1.24% (active) in [9]; 71.6% in assay [10]; 44.2% in assay [11]; 40.9% in assay [12]. Besides, the growth in assay [13] is 3.8% (active); in assay [14], 18.2%; in [15], 50.7%; in [16], 72.7%; in assay [17], 17.3%; in assay [20], 54.2%.
For `C[C@]12CC[C@H](OC3OC(O)C(O)C(O)C3O)C=C1CCC1C2CC[C@]2(C)[C@@H](c3ccc(=O)oc3)CC[C@]12O` (stereo not given in full), the growth in assay [1] is -35.3% (active); in assay [2], -47.6% (active); in [3], -24.3% (active); in assay [4], -77.7% (active); in [5] it was 112%; in assay [6] it was -81.8% (active). In addition, the growth in assay [7] was -84.3% (active); in assay [8] it was -84.4% (active); in [9] it was -61.3% (active); in assay [10] it was -80.6% (active); in assay [12], -23.3% (active); in [13], -57.3% (active). In addition, the growth in [14] was -39.3% (active); in [15], 110%; in [16] it was -41.9% (active); in [17], -71.2% (active); in [18], -71.4% (active); in [19], -92.3% (active). Besides, in assay [20], the growth was -90.4% (active).
For `O=C(O)c1nn(Cc2ccc(Cl)cc2)c2ccccc12`, the growth in assay [1] was 104%; in assay [2], 113%; in [3], 123%; in assay [5], 93.1%; in [6] it was 102%; in assay [7] it was 102%. The growth in [8] was 101%; in assay [9], 114%; in [10], 123%; in assay [11], 117%; in assay [12], 96.5%; in assay [13], 103%. Moreover, the growth in assay [14] was 111%; in assay [15], 92.7%; in assay [16] it was 100%; in [17], 112%; in assay [18], 104%; in [19], 122%. Besides, the growth in assay [20] was 120%.
Turning to `Cc1ccccc1O`, the growth was 119% in [1]; 115% in assay [2]; 102% in [3]; 135% in [4]; 106% in assay [5]; 106% in assay [6]. The growth in assay [7] was 107%; in assay [8], 91.5%; in assay [9] it was 109%; in assay [10] it was 115%; in assay [11], 103%; in assay [12], 129%. Besides, the growth in [13] was 110%; in assay [14], 107%; in assay [15], 103%; in assay [16], 101%; in [17], 100%; in assay [18], 94.9%. The values for the growth in assay [19] and in [20] were 102% and 99.4%, respectively.
As for `COc1cc2c(cc1OC)CN(C)C(C)C2` (stereo not given), the growth was 101% in [1]; 95.9% in assay [2]; 118% in assay [3]; 99% in [4]; 104% in [5]; 102% in [6]. For the same molecule, the growth is 89.4% in assay [7]; 95.1% in [8]; 100% in assay [9]; 101% in assay [10]; 106% in [11]; 84% in assay [12]. Further, the growth in assay [13] was 87.9%; in assay [14] it was 113%; in assay [15] it was 105%; in assay [16] it was 103%; in [17] it was 101%; in assay [18], 97.3%. Moreover, the growth in assay [19] was 115%; in assay [20], 97.5%.
As for `O=C1C=CC(=O)C2C1C1(Cl)C(Cl)=C(Cl)C2(Cl)C1(Cl)Cl` (stereo not given), the growth in [1] was 29.2%; in assay [2], 49.2%; in [3], 23.9%; in [4], 39.5%; in assay [5], 57.5%; in assay [6] it was 54.3%. Moreover, the growth is 46.1% in assay [7]; 50.5% in [8]; 37% in assay [9]; 71.5% in [10]; 50.8% in [11]; 36.1% in assay [12]. Besides, the growth in [13] is 9.38% (active); in assay [14] it was 59.5%; in [15], 74.3%; in [16], 58.1%; in assay [17], 47.3%; in assay [18], 28%. For the same molecule, the growth in assay [19] is 36.4%.
